Outcome and AC50 data for 17 compounds are collected here from PubChem BioAssay (EPA / NIEHS).

Experiment [1] concerns the target Retinoic acid receptor RXR-alpha (Homo sapiens) (UniProt P19793). Briefly: ATG_RXRa_TRANS: Attagene TRANS-FACTORIAL HepG2 Assay for human Retinoid X Receptor alpha (RXRa) (AID 2283012). In outline:
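Cells (HepG2) carried transiently transfected GAL4-responsive reporter units. Following a 24 h chemical incubation, reporter mRNA induction was read via RT-PCR fragment analysis; DMSO served as negative control and baseline.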

The target of experiment [2] is human Retinoid X Receptor beta (RXRb), RXRB (gene 6257) (UniProt P28702). Description: ATG_RXRb_TRANS: Attagene TRANS-FACTORIAL HepG2 Assay for human Retinoid X Receptor beta (RXRb) (AID 2283013). In outline:
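Multiplexed TRANS reporter assay in HepG2; 24 h dosing; reporter mRNA by RT-PCR/CE fluorescence; gain-of-signal relative to DMSO.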

Experiment [3] addresses human RAR-related Orphan Receptor gamma (RORg), RORC (gene 6097) (UniProt P51449). Briefly: ATG_RORg_TRANS: Attagene TRANS-FACTORIAL HepG2 Assay for human RAR-related Orphan Receptor gamma (RORg) (AID 2283011). In outline:
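HepG2 cells transiently transfected with GAL4-UAS reporter units and chimeric RORg-Gal4 construct; after 24 h chemical exposure, reporter mRNA measured by RT-PCR with fluorescent capillary electrophoresis, gain of signal fitted against DMSO.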

For experiment [4], the target named is human Vitamin D Receptor (VDR), VDR (gene 7421) (UniProt P11473). Briefly: ATG_VDR_TRANS: Attagene TRANS-FACTORIAL HepG2 Assay for human Vitamin D Receptor (VDR) (AID 2283022). A digest of the protocol: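 HepG2 cells were transiently transfected with GAL4-UAS reporter units and a chimeric VDR-Gal4 construct, then dosed for 24 hours. Reporter mRNA was quantified by RT-PCR, fluorescent labeling, HpaI digestion and capillary electrophoresis; gain of signal analysed vs DMSO.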
Sequence of human Vitamin D Receptor (VDR), VDR (gene 7421) (P11473 whole entry, looked up, the tested form may be a part): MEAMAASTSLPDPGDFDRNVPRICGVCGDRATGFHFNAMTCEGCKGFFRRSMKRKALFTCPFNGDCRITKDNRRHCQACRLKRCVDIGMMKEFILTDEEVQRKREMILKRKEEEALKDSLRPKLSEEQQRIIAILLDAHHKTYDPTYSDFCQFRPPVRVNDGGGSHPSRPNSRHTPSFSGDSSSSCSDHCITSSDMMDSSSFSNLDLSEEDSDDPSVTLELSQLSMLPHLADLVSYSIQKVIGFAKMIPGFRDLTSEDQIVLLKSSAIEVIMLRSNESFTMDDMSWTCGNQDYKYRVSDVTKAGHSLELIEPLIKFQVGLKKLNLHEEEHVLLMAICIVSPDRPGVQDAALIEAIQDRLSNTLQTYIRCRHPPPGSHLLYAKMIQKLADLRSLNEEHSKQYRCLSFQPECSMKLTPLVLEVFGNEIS

The target of experiment [5] is human Thyroid Receptor alpha (THRa1), THRA (gene 7067) (UniProt P10827). Description: ATG_THRa1_TRANS: Attagene TRANS-FACTORIAL HepG2 Assay for human Thyroid Receptor alpha (THRa1) (AID 2283014). A digest of the protocol: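 HepG2 cells transiently transfected with chimeric NR-Gal4 and GAL4-UAS reporter units, dosed 24 h. Reporter mRNA quantified by RT-PCR, fluorescent labeling, HpaI digestion and capillary electrophoresis; gain-of-signal fit versus DMSO.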
Sequence of human Thyroid Receptor alpha (THRa1), THRA (gene 7067) (P10827 whole entry, looked up, the tested form may be a part): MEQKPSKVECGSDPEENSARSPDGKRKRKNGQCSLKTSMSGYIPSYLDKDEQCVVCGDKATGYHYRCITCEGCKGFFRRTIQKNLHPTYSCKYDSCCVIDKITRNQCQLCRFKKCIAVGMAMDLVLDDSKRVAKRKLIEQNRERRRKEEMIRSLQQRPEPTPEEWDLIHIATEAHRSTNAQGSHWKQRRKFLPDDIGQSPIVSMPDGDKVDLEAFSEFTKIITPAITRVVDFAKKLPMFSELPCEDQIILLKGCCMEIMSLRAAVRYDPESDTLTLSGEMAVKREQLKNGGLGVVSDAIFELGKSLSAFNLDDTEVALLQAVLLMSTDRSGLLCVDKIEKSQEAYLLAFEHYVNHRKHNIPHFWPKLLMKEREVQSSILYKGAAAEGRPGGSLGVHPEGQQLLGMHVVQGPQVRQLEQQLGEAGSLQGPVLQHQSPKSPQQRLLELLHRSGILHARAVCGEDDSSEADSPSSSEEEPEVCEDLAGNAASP

Read-out in experiment [6]: Interleukin-1 alpha (IL1a), IL1A (gene 3552)
Description: BSK_BE3C_IL1a: BioMAP Diversity Plus: BE3C Assay for Interleukin-1 alpha (IL1a) Biomarker Activity (AID 2283016; active means hit-call score of the fitted dose curve at least 0.9, where 1 is the maximum; inactive means score below 0.9). The settings on record: primary human bronchial epithelial cells; actives raise or lower the signal. In outline:
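Cultures of primary human bronchial epithelial cells receive test chemical. After 24 h, IL-1a is quantified by ELISA, while parallel wells are fixed in TCA and SRB-stained for total protein. Changes in either direction are fitted relative to DMSO.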

Read-out in experiment [7]: Monocyte Chemoattractant Protein-1 (MCP1), CCL2 (gene 6347)
Description: BSK_3C_MCP1: BioMAP Diversity Plus: 3C Assay for Monocyte Chemoattractant Protein-1 (MCP1) Biomarker Activity (AID 2283017; active means hit-call score of the fitted dose curve at least 0.9, where 1 is the maximum; inactive means score below 0.9). The settings on record: primary human endothelial cells (HUVEC); actives raise or lower the signal. A digest of the protocol: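 Human umbilical vein endothelial cells (3C system) exposed to chemicals for 24 h; MCP-1 quantified by ELISA against the DMSO baseline with bidirectional fitting, and parallel SRB staining used to assess cytotoxicity.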

Read-out in experiment [8]: Human Leukocyte Antigen - DR isotype (HLADR), HLA-DRA (gene 3122)
Description: BSK_3C_HLADR: BioMAP Diversity Plus: 3C Assay for Human Leukocyte Antigen - DR isotype (HLADR) Biomarker Activity (AID 2283019; active means hit-call score of the fitted dose curve at least 0.9, where 1 is the maximum; inactive means score below 0.9). To be noted: primary human endothelial cells (HUVEC); actives raise or lower the signal. In outline: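 HUVEC monoculture, HLA-DR measured by ELISA 24 h after chemical dosing. Fitted bidirectionally against DMSO baseline; parallel SRB staining assessed cytotoxicity, with 3C proliferation read by SRB at 48 h.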

Read-out in experiment [9]: Interleukin-8 (IL8), CXCL8 (gene 3576)
Description: BSK_3C_IL8: BioMAP Diversity Plus: 3C Assay for Interleukin-8 (IL8) Biomarker Activity (AID 2283020; active means hit-call score of the fitted dose curve at least 0.9, where 1 is the maximum; inactive means score below 0.9). The settings on record: primary human endothelial cells (HUVEC); actives raise or lower the signal. A digest of the protocol:
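Human vascular endothelial cells (umbilical vein) in the 3C system; IL-8 level detected by ELISA at 24 h post-dose, with DMSO as baseline.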

Read-out in experiment [10]: Monokine induced gamma interferon (MIG), CXCL9 (gene 4283)
Description: BSK_3C_MIG: BioMAP Diversity Plus: 3C Assay for Monokine induced gamma interferon (MIG) Biomarker Activity (AID 2283021; active means hit-call score of the fitted dose curve at least 0.9, where 1 is the maximum; inactive means score below 0.9;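 on AC50: MIG protein level measured by immunoassay in the treated endothelial cultures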). The settings on record: primary human endothelial cells (HUVEC); actives raise or lower the signal. In outline: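 After 24 h of treatment, human umbilical vein endothelial cultures (3C system) had their MIG biomarker level determined by ELISA, with DMSO serving as negative control.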

A short description of experiment [11]: BSK_3C_SRB: Viability Assessment in the BioMAP Diversity Plus: 3C Assay (AID 2283023; active means hit-call score of the fitted dose curve at least 0.9, where 1 is the maximum; inactive means score below 0.9;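 further: fitted both ways against DMSO so a hit may be signal rise or drop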). The settings on record: primary human endothelial cells (HUVEC). In outline:
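Human umbilical vein endothelial cells in the 3C system, treated 24 h. Total protein measured by 0.1% sulforhodamine B staining after 10% TCA fixation, read at 560 nm; bidirectional fit versus DMSO.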

The nature of experiment [12]: BSK_3C_Vis: BioMAP Diversity Plus: 3C Assay for Morphology Visualization (AID 2283025; active means hit-call score of the fitted dose curve at least 0.9, where 1 is the maximum; inactive means score below 0.9;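 further: fitted both ways so gain or loss versus DMSO counts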;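 on AC50: light microscopy image of cell morphology used as background control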). To be noted: primary human endothelial cells (HUVEC). In outline: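 Endothelial cells from human umbilical vein were treated with test chemicals for 24 h and inspected by light microscopy for changes in cell conformation.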
Read-out in experiment [13]: Pselectin, SELP (gene 6403)
Description: BSK_4H_Pselectin: BioMAP Diversity Plus: 4H Assay for Pselectin Biomarker Activity (AID 2283026; active means hit-call score of the fitted dose curve at least 0.9, where 1 is the maximum; inactive means score below 0.9). The settings on record: primary human endothelial cells (HUVEC); actives raise or lower the signal. In outline:
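Human vascular endothelium from umbilical vein; P-selectin measured by ELISA at 24 h post-dose, with cytotoxicity checked by sulforhodamine B total-protein staining in parallel cultures (0.1% SRB after 10% TCA fixation, read at 560 nm).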

Experiment [14] in a line: BSK_4H_SRB: Viability Assessment in the BioMAP Diversity Plus: 4H Assay (AID 2283027; active means hit-call score of the fitted dose curve at least 0.9, where 1 is the maximum; inactive means score below 0.9;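 further: cells exposed to compound for 24 h before staining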;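 on AC50: curves fitted both ways versus DMSO so AC50 may be loss or gain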). The settings on record: primary human endothelial cells (HUVEC). A digest of the protocol: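 Absorbance at 560 nm of SRB-stained total protein served as the viability read-out in confluent primary human umbilical vein endothelium 24 h after chemical treatment. Curves were fitted bidirectionally against DMSO as negative control.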

A short description of experiment [15]: BSK_BE3C_SRB: Viability Assessment in the BioMAP Diversity Plus: BE3C Assay (AID 2283028; active means hit-call score of the fitted dose curve at least 0.9, where 1 is the maximum; inactive means score below 0.9). The settings on record: primary human bronchial epithelial cells. A digest of the protocol:
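Human bronchial epithelial primary cells in confluent culture, 24 h after chemical dosing; total protein by 0.1% SRB staining after 10% TCA fixation, read at 560 nm. Bidirectional fitting versus DMSO baseline.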

Read-out in experiment [16]: Thrombomodulin, THBD (gene 7056)
Briefly: BSK_3C_Thrombomodulin: BioMAP Diversity Plus: 3C Assay for Thrombomodulin Biomarker Activity (AID 2283029; active means hit-call score of the fitted dose curve at least 0.9, where 1 is the maximum; inactive means score below 0.9). The settings on record: primary human endothelial cells (HUVEC); actives raise or lower the signal. In outline: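 Thrombomodulin ELISA, human primary HUVEC, 24 h post-dose; data fitted in both directions relative to DMSO.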

Read-out in experiment [17]: E-selectin (Homo sapiens) (UniProt P16581)
Description: BSK_3C_Eselectin: BioMAP Diversity Plus: 3C Assay for Eselectin Biomarker Activity (AID 2283015; active means hit-call score of the fitted dose curve at least 0.9, where 1 is the maximum; inactive means score below 0.9;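 further: cell surface E-selectin protein quantified by ELISA 24 h after dosing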). The settings on record: primary human endothelial cells (HUVEC); actives raise or lower the signal. A digest of the protocol: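 Primary human umbilical vein endothelial cells (3C system), read 24 h after compound addition; E-selectin measured by ELISA. Bidirectional curve fitting against DMSO baseline; cytotoxicity by parallel SRB total-protein staining.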

Read-out in experiment [18]: Monocyte Chemoattractant Protein-1 (MCP1), CCL2 (gene 6347)
Description: BSK_4H_MCP1: BioMAP Diversity Plus: 4H Assay for Monocyte Chemoattractant Protein-1 (MCP1) Biomarker Activity (AID 2283018; active means hit-call score of the fitted dose curve at least 0.9, where 1 is the maximum; inactive means score below 0.9). To be noted: primary human endothelial cells (HUVEC); actives raise or lower the signal. A digest of the protocol: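 Readout: MCP-1 ELISA on compound-treated HUVEC, sampled 24 h post-dosing. Baseline and negative control DMSO; bidirectional fit. Overt toxicity checked alongside by sulforhodamine B protein staining at time of biomarker measurement.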

Read-out in experiment [19]: Matrix Metallopeptidase 1 (MMP1), MMP1 (gene 4312)
Description: BSK_BE3C_MMP1: BioMAP Diversity Plus: BE3C Assay for Matrix Metallopeptidase 1 (MMP1) Biomarker Activity (AID 2283024; active means hit-call score of the fitted dose curve at least 0.9, where 1 is the maximum; inactive means score below 0.9). To be noted: primary human bronchial epithelial cells; actives raise or lower the signal. In outline: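 Dose cells, wait 24 h, run MMP1 ELISA; cells are human bronchial epithelial primaries. Both increases and decreases relative to DMSO counted.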

Values joined by “and” are separate entries in the source; they are usually repeats but may differ in a detail not shown here. Equal entries are not always repeated. Results filed as inconclusive are left out. Active and inactive are the calls of the source. How the source made its calls, unless noted: active means hit-call score of the fitted dose curve at least 0.9, where 1 is the maximum; inconclusive means response in the unintended direction; inactive means score below 0.9.

Sequence of Retinoic acid receptor RXR-alpha (Homo sapiens) (P19793 whole entry, looked up, the tested form may be a part): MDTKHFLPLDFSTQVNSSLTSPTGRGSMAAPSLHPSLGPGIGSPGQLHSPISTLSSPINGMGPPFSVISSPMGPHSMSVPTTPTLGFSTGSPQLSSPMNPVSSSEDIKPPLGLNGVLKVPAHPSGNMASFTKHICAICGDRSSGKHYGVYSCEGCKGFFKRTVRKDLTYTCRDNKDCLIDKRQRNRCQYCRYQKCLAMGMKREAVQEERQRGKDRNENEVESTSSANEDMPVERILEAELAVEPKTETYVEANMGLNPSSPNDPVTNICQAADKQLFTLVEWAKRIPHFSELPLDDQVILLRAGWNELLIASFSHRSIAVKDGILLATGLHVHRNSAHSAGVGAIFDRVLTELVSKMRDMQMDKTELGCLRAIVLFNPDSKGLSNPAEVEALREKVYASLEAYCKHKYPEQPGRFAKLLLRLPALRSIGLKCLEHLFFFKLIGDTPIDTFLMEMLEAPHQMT
Sequence of human Retinoid X Receptor beta (RXRb), RXRB (gene 6257) (P28702 whole entry, looked up): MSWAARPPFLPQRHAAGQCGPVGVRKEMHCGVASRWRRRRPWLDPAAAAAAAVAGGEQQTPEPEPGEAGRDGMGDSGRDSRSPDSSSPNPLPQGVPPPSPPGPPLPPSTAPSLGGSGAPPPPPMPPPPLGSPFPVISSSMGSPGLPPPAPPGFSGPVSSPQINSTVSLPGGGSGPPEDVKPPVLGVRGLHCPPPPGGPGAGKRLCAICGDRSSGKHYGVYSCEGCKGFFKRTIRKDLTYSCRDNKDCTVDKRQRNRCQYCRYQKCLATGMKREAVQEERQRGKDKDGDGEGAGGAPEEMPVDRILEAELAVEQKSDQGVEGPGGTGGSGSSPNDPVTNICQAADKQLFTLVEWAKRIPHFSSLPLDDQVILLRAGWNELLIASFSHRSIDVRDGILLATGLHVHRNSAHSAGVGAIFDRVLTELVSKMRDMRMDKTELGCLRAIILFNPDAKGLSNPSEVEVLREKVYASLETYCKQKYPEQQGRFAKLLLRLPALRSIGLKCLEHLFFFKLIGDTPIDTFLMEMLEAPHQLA
Sequence of human RAR-related Orphan Receptor gamma (RORg), RORC (gene 6097) (P51449 whole entry, looked up, the tested form may be a part): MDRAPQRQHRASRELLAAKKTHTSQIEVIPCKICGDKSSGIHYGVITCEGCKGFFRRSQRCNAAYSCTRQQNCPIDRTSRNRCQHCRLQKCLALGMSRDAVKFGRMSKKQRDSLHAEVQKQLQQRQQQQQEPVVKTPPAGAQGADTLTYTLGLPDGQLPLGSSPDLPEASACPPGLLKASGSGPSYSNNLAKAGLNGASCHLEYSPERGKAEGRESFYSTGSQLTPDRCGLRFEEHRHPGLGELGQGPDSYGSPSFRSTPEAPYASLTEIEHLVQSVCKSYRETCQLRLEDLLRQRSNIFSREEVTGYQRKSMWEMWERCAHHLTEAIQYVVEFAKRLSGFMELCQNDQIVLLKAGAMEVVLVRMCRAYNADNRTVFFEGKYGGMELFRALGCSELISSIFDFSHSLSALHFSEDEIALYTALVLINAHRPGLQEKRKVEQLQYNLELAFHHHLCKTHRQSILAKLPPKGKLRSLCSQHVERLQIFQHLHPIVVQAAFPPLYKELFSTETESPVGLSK
Sequence of E-selectin (Homo sapiens) (P16581 whole entry, looked up): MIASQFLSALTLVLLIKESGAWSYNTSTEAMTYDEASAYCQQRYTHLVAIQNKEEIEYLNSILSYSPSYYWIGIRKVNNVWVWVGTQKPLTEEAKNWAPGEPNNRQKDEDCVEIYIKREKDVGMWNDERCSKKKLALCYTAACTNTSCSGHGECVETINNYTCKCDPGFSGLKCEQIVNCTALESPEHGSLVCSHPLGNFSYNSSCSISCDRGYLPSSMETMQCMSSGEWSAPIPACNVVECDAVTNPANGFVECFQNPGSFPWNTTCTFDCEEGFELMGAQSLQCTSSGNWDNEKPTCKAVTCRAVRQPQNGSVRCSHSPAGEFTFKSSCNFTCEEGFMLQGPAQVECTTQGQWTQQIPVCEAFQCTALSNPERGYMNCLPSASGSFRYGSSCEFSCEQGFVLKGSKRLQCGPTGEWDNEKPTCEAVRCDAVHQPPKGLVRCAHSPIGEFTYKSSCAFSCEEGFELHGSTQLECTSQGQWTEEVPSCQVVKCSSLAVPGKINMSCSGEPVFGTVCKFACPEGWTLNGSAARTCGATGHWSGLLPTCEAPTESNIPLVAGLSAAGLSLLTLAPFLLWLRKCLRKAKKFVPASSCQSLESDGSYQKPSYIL

Take `CCCCC(C=O)CC` (stereo not given): the outcome in experiment [1] and in experiment [2] was inactive.
`C=C(C)C1CC=C(C)CC1` (stereo not given): the result in [3] and in [2] was inactive.
`CC(C)CCOCc1ccccc1`: the compound was classed as inactive in experiment [3], in [2] and in [4].
Consider `Cc1cc(C)c(C=O)c(C)c1`, for which the compound was classed as inactive in experiment [3], in experiment [1], in experiment [2], in experiment [5] and in experiment [4].
Take `O=C(OCCc1ccccc1)c1ccccc1`: the result in experiment [3], in experiment [2] and in experiment [4] was inactive.
As for `CCCCCCCCCCCC(=O)OCC`, the outcome in experiment [3], in experiment [2] and in experiment [4] was inactive.
In the case of `COc1ccc(C(=O)/C(Br)=C\C(=O)O)cc1`, the compound was called inactive in [3], in [1], in [2], in experiment [5], in [4] and in [11]. Further, in [15], the outcome was inactive. For the same compound, the concentration at half-maximal activity (AC50) in experiment [6] is 25.5 µM (active) and 15.9 µM (active); in experiment [7] it was 28.8 µM (active) and 30.2 µM (active); in experiment [8], 12.4 µM (active) and 20 µM (active); in experiment [9], 20 µM (active) and 25.9 µM (active); in experiment [10] it was 35.3 µM (active) and 34.3 µM (active); in [12], 37.4 µM (active) and 37.5 µM (active). Besides, the AC50 was 6.04 µM (active) and 16.3 µM (active) in [13]; 20 µM (active) and 17.1 µM (active) in [14]; 34.9 µM (active) and 35.4 µM (active) in experiment [16].
Take `COCC(=O)O`: the result in experiment [3], in experiment [1], in [5] and in [4] was inactive.
As to `CCCC(CC)c1ccccc1` (stereo not given), the compound was called inactive in [3], in experiment [1], in experiment [5] and in [4]. In addition, the AC50 in experiment [2] is 66.4 µM (active).
Consider `CCOC(=O)c1ccccc1C`, for which the call in experiment [3] and in [5] was inactive.
On to `C=CCCCCCCCCO`, for which the call in [1], in experiment [2] and in experiment [5] was inactive.
As for `CC(CC=O)CC(C)(C)C` (stereo not given), the result in [1], in [2] and in [5] was inactive.
Regarding `CC(Cl)COP(=O)(OCC(C)Cl)OCC(C)Cl` (stereo not given), the compound was called inactive in experiment [1], in experiment [2], in experiment [5], in experiment [17], in experiment [6] and in experiment [7]. For the same compound, the result in experiment [18], in [8], in [10], in experiment [4], in experiment [11] and in [19] was inactive. In addition, the outcome in [12], in experiment [13], in experiment [14], in experiment [15] and in experiment [16] was inactive.
With `CC(C)c1ccc2ncccc2c1`, the compound was classed as inactive in experiment [1], in experiment [2] and in [5].
Consider `CC(C)=CCCC(C)=CC#N`, for which the compound was classed as inactive in [1] and in experiment [2].
As for `CC1CCC(C(C)(C)S)C(=O)C1` (stereo not given), the compound was called inactive in experiment [1], in experiment [2], in [5] and in experiment [4].
Take `C=CCCCCCCCCOC(C)=O`: the compound was called inactive in experiment [1], in experiment [2] and in experiment [5].
